Out of some 420,000 compounds screened, about 50,000 (12%) were called active. Where a call stands in place of a potency, no number is given. Another 26% or so got no clear call; they are omitted. This is one part of a sample in which actives are shown more often than they occur. The call rests on the fitted dose curve; in most records, active means well fitted inhibition curve with a large enough effect; inconclusive means small, poorly fitted or top-dose-only effect; inactive means flat fitted curve, though single readings scatter.
assay: qHTS for Inhibitors of human tyrosyl-DNA phosphodiesterase 1 (TDP1): qHTS in cells in presence of CPT; settings: chicken DT40 Tdp1-/-;hTDP1 cells + 20 nM CPT, ATP luminescence, 48 h; series mostly up to 46.2 µM; further: nearly all actives have a fitted effect of over 55% in size
Excerpt: Human tyrosyl-DNA phosphodiesterase 1 (TDP1) is a novel repair gene, and we propose to use it as a new target for anticancer drug development. TDP1 is not an essential protein, but under treatment with topoisomerase I poison (camptothecin: CPT), TDP1 works as a critical factor for cell survival. To directly identify novel TDP1 inhibitors active in a cellular environment, we have knocked-out the Tdp1 gene in chicken DT40 cells (Tdp1-/-) and generated a complemented counterpart cells that contains a stable transfection of the human TDP1 gene (Tdp1-/-;hTDP1 cells). For the primary screen, Tdp1-/-;hTDP1 cells will be exposed to small molecules in the presence or absence of CPT, and their growth kinetics will be evaluated after 48 hours by measuring ATP activity. […] The hit compounds will then be evaluated in the presence or absence of CPT using Tdp1-/- cells. […] In tertiary assays, biochemical gel-based assays will be used to assess whether the hit compounds specifically target TDP1. To this end, we have screened this cell line against the MLSMR in two primary screens. In one screen we add CPT and in the other we screen in the absence of CPT; this AID represents the screen where CPT was present. NIH Chemical Genomics Center [NCGC] NIH Molecular Libraries Probe Centers Network [MLPCN] MLPCN Grant: MH095538 Assay Submitter (PI): Yves Pommier, NCI
DT40-hTDP1 cells with 20 nM Camptothecin (add 20 microL of 1 mM CPT stock in 1 L of cell culture medium) were dispensed at 400 cells/5microL/well in tissue culture treated 1536-well white wall/solid bottom assay plates (Greiner Bio-One North America, NC, U.S.A.) using a Multidrop Combi 8 channel dispenser (Thermo Fisher, Waltham, MA, USA). 23 nL compounds and controls were transferred using the pin tool (Kalypsys, San Diego, CA, USA) to the assay plates. The assay plates were then incubated at 37 masculineC for a minimum 48 hr. Three microL of Cell Titer Glo solution was added to the plates and incubated at RT in dark for 30 min. Luminescence was read using ViewLux (Perkin Elmer) with 1 sec exposure slow speed, high gain and 2x binning.
Potency means the concentration at half of the fitted maximal effect.

SMILES	Potency
CCOC(=O)c1cc2c(n(-c3ccc(C)cc3)c1=O)CCCC2=O	inactive
COc1ccccc1C(c1nnnn1CC1CCCO1)N1CCN(c2ccccc2)CC1 (configuration not stated)	inactive
COc1ccc(S(=O)(=O)N2CCCC(C(=O)N3CCN(C)CC3)C2)cc1C (configuration not stated)	inactive
Cc1ccc(S(=O)(=O)N2CCC(=O)N([C@H](COCc3ccccc3)C(C)C)CC2)cc1	inactive
Cc1cnc(CNc2nc(-c3cccnc3)nc3ccccc23)cn1	inactive
C=CCc1ccccc1OCC(O)CN1CCN(CCO)CC1 (configuration not stated)	inactive
CC(=O)Oc1ccc2c(c1)C(=O)c1ccccc1C2=O	inactive
Cc1ccc(NC(=O)Cn2nnc(C(=O)NCc3ccco3)c2N)c(C)c1	inactive
CCc1nccn1CCC(=O)N1CCCC(N2CCN(c3ccccc3F)CC2)C1 (configuration not stated)	inactive
COC(=O)C(C)N=Cc1ccccc1 (configuration not stated)	inactive
O=C(OCc1cn(-c2ccc(Cl)c(Cl)c2)nn1)c1ccccc1Cl	inactive
Cc1ccc(NC(=O)CC2S/C(=N/N=C3\CCCc4ccccc43)NC2=O)cc1 (configuration not stated)	inactive
CC(C)C1C2=C(CC(C)(C)CC2=O)ON1c1ccccc1 (configuration not stated)	25.9 µM (active)
CCN1CCN(C(=O)Cn2nc(C)n3c(cc4c(OC)cccc43)c2=O)CC1	inactive
Cc1cccc(C(=O)NNC(=O)CSc2nnc(C(C)C)n2C)c1	inactive
CN(C)C(=O)c1ccc(NC(=O)c2ccccc2-c2ccccc2)cc1	inactive
COc1ccc(S(=O)(=O)NCC(c2ccc(C)cc2)N2CCN(C)CC2)cc1OC (configuration not stated)	inactive
COc1ccc(CCNC(=O)c2nnc(CS(=O)(=O)c3ccccc3)o2)cc1OC	inactive
O=C(C[n+]1cc(Br)cc2ccccc21)c1ccc(F)cc1	14.1 µM (active)
Cc1cccc(-n2ncc(Cl)c(Cl)c2=O)c1	5.17 µM (active)
O=C(NC(=S)NC1CCS(=O)(=O)C1)c1cccc([N+](=O)[O-])c1 (configuration not stated)	inactive
COc1ccc(S(=O)(=O)N2CCC(C(=O)OCC(=O)c3ccccc3)CC2)cc1[N+](=O)[O-]	inactive
N#CC1(NC(=O)COC(=O)Cc2n[nH]c(=O)c3ccccc23)CCCCC1	inactive
CC(=O)Oc1ccc(N(C(C)=O)S(=O)(=O)c2ccc3ccccc3c2)cc1Br	inactive
CCc1ccc(NC(=O)Cn2ncn3c(cc4ccccc43)c2=O)cc1	inactive
Cc1ccccc1-c1ccc2c(c1)O[C@@H](CN(C)Cc1ccc(C(=O)O)cc1)[C@@H](C)CN([C@H](C)CO)S2(=O)=O	inactive

SMILES	Potency
NS(=O)(=O)c1ccc2nc(NC(=O)COc3ccccc3)sc2c1	inactive
O=C(CN(CC1CCCO1)C(=O)CNS(=O)(=O)c1ccc(F)cc1)NCc1ccco1 (configuration not stated)	inactive
COc1cccc(N2CC(NS(=O)(=O)c3cccs3)CC2=O)c1 (configuration not stated)	inactive
COc1ccc2nc(Nc3nc(-c4cc5ccccc5oc4=O)cs3)sc2c1	5.8 µM (active)
CCN(CC)c1nc(-c2ccccc2)cc(C(F)(F)F)c1C#N	inactive
CCCc1nc(SCC(=O)N2CCCC2)c2c(=O)n(C)c(=O)n(C)c2n1	inactive
CCNC(=O)C1(C)CCCN1C(=O)c1ccc(N(C)C)cc1 (configuration not stated)	inactive
Cc1ccc(Sc2cc(C(=O)c3ccccc3C(=O)O)ccc2[N+](=O)[O-])cc1	inactive
O=C(CC12CC3CC(CC(C3)C1)C2)NCc1ccco1	inactive
CC(C)c1ccc(OCC(O)Cn2cnc3ccccc32)cc1 (configuration not stated)	18.4 µM (active)
Cc1nc2ccccc2c(=O)n1NC(=O)c1ccc(Cl)c([N+](=O)[O-])c1	inactive
Cc1nnsc1C(=O)Nc1cccc(Cl)c1C	inactive
Cc1ccc(C(=O)Cc2nnc(C)s2)cc1	inactive
COc1ccc(CNC(=O)CCn2cccc2)cc1	inactive
O=S1(=O)CCOC[C@H](CC2CCCCC2)N1Cc1ccc(F)cc1	2.51 µM (active)
CC(C)C1CC2=C(C(=O)OC(C)(C)O2)C(c2ccc(F)cc2)O1 (configuration not stated)	inactive
Cc1ccc(-n2c(SCC(=O)Nc3ncc(Cl)cc3Cl)nc3ccccc32)cc1	14.6 µM (active)
COc1ccc(CS(=O)/C(Cl)=C(/Cl)C(=O)Nc2ccc(OC)nc2)cc1 (configuration not stated)	0.0184 µM (active)
COc1ccc(S(=O)(=O)N2CCOC2CNC(=O)C(=O)NCc2ccc(F)cc2)cc1 (configuration not stated)	inactive
C/C(=N/OC(=O)c1ccc(Br)cc1)c1ccc(C)cc1	inactive
COc1ccc(C(=O)COC(=O)CCCC(=O)Nc2cc(C(F)(F)F)ccc2Cl)cc1	inactive
Cc1ccc2oc(=O)c3cnn(CC(=O)N4CCN(c5ccccn5)CC4)c3c2c1	inactive
CCOC(=O)c1ccc(NC(=S)N2CCCC2)cc1	inactive
CC(=O)c1c(C)[nH]c(C(=O)CN2C(=O)NC(C)(C)C2=O)c1C	inactive
COc1ccc([N+](=O)[O-])cc1N(CC(O)CN(CC(C)C)CC(C)C)S(=O)(=O)c1ccc(C)cc1 (configuration not stated)	25.9 µM (active)
Cc1ccc(-n2c(Cc3cccs3)nnc2SCC(=O)OC(C)C)cc1	inactive

SMILES	Potency
O=C(NCCS(=O)(=O)NCc1ccc(Cl)cc1)c1ccccc1	inactive
C[C@@H]1CN([C@@H](C)CO)S(=O)(=O)c2ccc(-c3ccc(C(=O)N(C)C)cc3)cc2O[C@@H]1CN(C)Cc1ccccc1C(=O)O	inactive
CCOC(=O)c1c(S(=O)(=O)N2CCCC(C(=O)NCc3cccc(C)c3)C2)c(C)n(C)c1C (configuration not stated)	inactive
Cc1csc(=Nc2ccccc2)n1CCO	inactive
Cc1cc(C)cc(NC(=O)Cn2c(=O)c3ccccc3n3nncc23)c1	inactive
COCC(C)OC(=O)c1c(N)n(CCCN2CCOCC2)c2nc3ccccc3nc12 (configuration not stated)	inactive
O=C(CSc1ccccn1)N1CCN(S(=O)(=O)c2ccc(Cl)cc2)CC1	inactive
CC(C)(O)CCC(O)[C@@](C)(O)C1CC[C@]2(O)C3=CC(=O)C4CC(O)C(O)C[C@]4(C)C3CC[C@]12C (some centres not stated)	inactive
COc1ccc2[nH]c3c(=O)n(Cc4ccco4)cnc3c2c1	inactive
CC[C@]12c3[nH]c4ccc(OC)cc4c3CCN1C(=O)C(CC(=O)NCc1ccco1)C[C@@H]2C(=O)N1CCN(C(=O)C2CC2)CC1 (some centres not stated)	inactive
COc1ccc(N=C(C)c2sc3ccccc3c2O)cc1	inactive
Cc1cc(C)c(C#N)c(SCC(=O)NN2CC(=O)N(c3ccccc3F)CC2=O)n1	inactive
COc1ccc(CN2C(=O)C(C)S/C2=N/N=C/c2ccco2)cc1 (configuration not stated)	inactive
CCCCn1c(SCC(=O)NCCc2ccc(OC)c(OC)c2)nc2c1c(=O)n(C)c(=O)n2C	inactive
CCN(Cc1ccncc1)C(=O)CCc1ccccc1	inactive
Cc1cccc(C(=O)N2CCc3cc(CNC(=O)Cc4ccc(F)cc4)ccc32)c1	16.4 µM (active)
O=C(O)CC/C(=N\NC(=O)c1ccc(F)cc1)c1ccc(Br)cc1	inactive
CC(CC(=O)O)C(=O)c1ccc(Cl)c([N+](=O)[O-])c1 (configuration not stated)	inactive
CC(C)(C)NC(=O)C(=O)NN=C1CCCCCCC1	inactive
COCCn1c(C)cc(C(=O)CN2c3cccc4cccc(c34)S2(=O)=O)c1C	inactive
Cc1cc(=O)n(CC(=O)Nc2cccc([N+](=O)[O-])c2)c(-n2nc(C)cc2C)n1	20.6 µM (active)
Cc1cc(Cl)ccc1NNC(=O)c1snnc1C	inactive
CCCn1c(N)c(C(=O)CSc2nnc3n2CCCCC3)c(=O)[nH]c1=O	inactive
COc1ccc(N2CCN(C(=O)CN3C(=O)COc4ccccc43)CC2)cc1	inactive
COc1ccc(C(=O)n2nc(C)c(Br)c2C)cc1OC	inactive
CC(C)(C)c1ccccc1NC(=O)CN1C(=O)NC2(CCCC2)C1=O	inactive

SMILES	Potency
COc1ccc(CCNC(=O)c2c3c(nc4ccccc24)C(=O)N(C2CCCCC2)C3)cc1OC	20.6 µM (active)
Cc1ccc(C)c(N2CCN(S(=O)(=O)c3ccc4c(c3)C(C(C)C)C(=O)N4)CC2)c1 (configuration not stated)	20.6 µM (active)
S=C(NCc1ccco1)NCc1ccccc1Cl	inactive
CC1Cc2cc(S(=O)(=O)CCC(=O)Nc3ccc(F)c(Cl)c3)ccc2N1C(=O)C1CC1 (configuration not stated)	10.3 µM (active)
CN(CC(=O)O)C(=O)c1ccccc1	inactive
O=[N+]([O-])c1cc(Br)c(O)c(/C=N/Nc2nc3ccccc3s2)c1	8.2 µM (active)
CCC(C)C(=O)Nc1cc([N+](=O)[O-])ccc1Cl (configuration not stated)	inactive
Cc1cccc(-c2nc(SCc3ccc(Br)cc3)n3[nH]c(=O)cc3n2)c1	16.4 µM (active)
C=CCNC(=O)c1ccc2nc(-c3ccco3)c(-c3ccco3)nc2c1	11.2 µM (active)
O=C(CCC(=O)NNc1nc2ccccc2c2nc(-c3ccccc3)nn12)NCCCN1CCCC1=O	inactive
COc1ccccc1CNC(=O)CCCN1C(=O)NC2(CCCC2)C1=O	inactive
O=C(NC1CC1)C1CCCN(C(=O)NC2CCCCC2)C1 (configuration not stated)	inactive
CC(=O)N1CCC2(CCCN(Cc3ccc(C#N)cc3)C2)CC1	inactive
CC/C(=N\NC(=O)c1c(C)nc2ccccn12)c1ccc(Cl)cc1	inactive
S=c1[nH]nc(-c2ccccc2)n1/N=C/c1c[nH]c2ccccc12	inactive
COc1cccc(CNC(=O)c2ccc3c(Cl)c4c(nc3c2)CCCC4)c1	inactive
COc1cc2c(cc1OC)C(c1ccc(C)o1)CC(=O)N2 (configuration not stated)	inactive
CC(C)(C)NC(=O)CSc1nc(-c2ccc(F)cc2)cc(C(F)(F)F)n1	20.6 µM (active)
O=C(CSc1ncccn1)NCCc1ccccc1	inactive
CC(=O)C(C)n1cnc2scc(-c3ccc(C)cc3)c2c1=O (configuration not stated)	inactive
O=C(c1ccco1)N1CCN(C(=S)Nc2cc(F)cc(F)c2)CC1	inactive
O=C(c1cccs1)N1CCN(Cc2ccc3c(c2)OCO3)CC1	inactive
COc1ccc(NC(=O)CCCc2nnc3n(CCC(C)C)c(=O)c4sccc4n23)c(OC)c1	inactive
CSc1ccc(/C=N\NC(=O)CC(=O)NC(C)C)cc1	inactive

— PubChem BioAssay AID686979 (National Center for Advancing Translational Sciences (NCATS), 2013)
